HPGD block: blocks human HPGD enzyme activity. purified HPGD, NADH fluorescence kinetic, PGE2 substrate. 150,000 compounds, 4.3% hits. P15428. Potency, µM, for inactives: at the highest dose activity change, negative = inhibition, actives largely listed as inhibitors; active = well fitted inhibition curve with a large enough effect, not every such curve was filed as active; inconclusive = small, poorly fitted or top-dose-only effect, or another doubt; inactive = no such curve, though single readings can be large or run the other way; also: potency is read from the fitted curve at half-maximal effect
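NADH formation kinetics: reaction with 30 uM PGE2 and 1 mM NAD+ (final), 20 nM enzyme, Tris-HCl pH 8 with Tween 20, after 15 min compound preincubation at room temperature. Fluorescence change, last versus first of five reads.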
ALOX12 inhib: inhibitors of human 12-lipoxygenase (ALOX12). 150,000 compounds, 0.12% hits. P18054. AID 1452. purified 12-hLO, xylenol orange hydroperoxide absorbance. Potency, µM (highest dose often 57.1 µM), without a hit: top-dose activity change, negative = inhibition, most hits filed as inhibitors; also: potency is read from the fitted curve at half-maximal effect; nearly all actives have a fitted effect of over 55% in size
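Hydroperoxide output read as Fe(III)-xylenol orange absorbance, 573-to-405 nm ratio, after 30 min reaction with 40 uM arachidonic acid. Enzyme: 150 nM purified human 12hLO, 15 min compound preincubation; 25 mM Hepes pH 7.0, room temperature.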
ALDH1A1 inh: blocks purified human ALDH1A1 activity. P00352. Purified ALDH1A1, NADH fluorescence, propionaldehyde substrate. Potency, µM (titrated, usually from 75.3 µM), for inactives: top-dose activity, negative = inhibition, usual class: inhibitors. 220,000 compounds, 7.3% hits. AID 1030; active = well fitted inhibition curve with a large enough effect, not every such curve was filed as active; inconclusive = small, poorly fitted or top-dose-only effect, or another doubt; inactive = no such curve, though single readings can be large or run the other way;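 also: potency is read from the fitted curve at half-maximal effect; plate controls were no enzyme wells and a reference inhibitor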
Target sequence (P00352 whole entry, looked up): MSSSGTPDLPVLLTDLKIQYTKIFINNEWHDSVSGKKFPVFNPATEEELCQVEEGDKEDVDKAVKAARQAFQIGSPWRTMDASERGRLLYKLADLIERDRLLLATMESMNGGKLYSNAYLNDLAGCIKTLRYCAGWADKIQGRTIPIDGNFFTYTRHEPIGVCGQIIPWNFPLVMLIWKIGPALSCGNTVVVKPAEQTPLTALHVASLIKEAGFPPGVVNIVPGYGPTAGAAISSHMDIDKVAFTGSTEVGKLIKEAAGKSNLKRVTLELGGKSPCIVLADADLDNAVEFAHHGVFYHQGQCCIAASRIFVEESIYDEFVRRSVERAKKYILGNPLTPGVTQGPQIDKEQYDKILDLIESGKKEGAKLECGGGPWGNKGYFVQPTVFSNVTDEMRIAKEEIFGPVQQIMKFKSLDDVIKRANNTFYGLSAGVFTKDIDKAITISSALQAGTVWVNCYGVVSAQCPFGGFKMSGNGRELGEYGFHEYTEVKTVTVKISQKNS
NPSR antag: blocks cAMP signaling of the human neuropeptide S receptor; Q6W5P4; CHO-NPSR cells, cAMP TR-FRET, antagonist mode; Potency, µM (titrated, usually from 38.3 µM), for the others: at the top dose activity change, negative = inhibition, usual class: inhibitors; 220,000 compounds, 1% hits; AID 1461; also: potency is read from the fitted curve at half-maximal effect; nearly all actives have a fitted effect of over 50% in size
IMPase Li inh: cell-permeable IMPase inhibitors with lithium potentiation; CHO-M1 cells, IP1 TR-FRET (IP-One), carbachol + lithium; Potency, µM (series often up to 59.4 µM), for the others: at the highest dose activity, negative = IMPase inhibition, usual class: inhibitors; 210,000 compounds, 0.35% hits; AID 1457;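 also: IP1 builds up when IMPase is blocked and the TR-FRET signal falls; potency is read from the fitted curve at half-maximal effect; plate controls were basal vehicle for no effect and high inhibitor control for full effect; nearly all actives have a fitted effect of over 50% in size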
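Concentration–response in CHO-M1 cells, lithium-potentiated; 30 min at 37C. IP1 detected by competitive TR-FRET after 10 min lysis at RT. Hill-fitted AC50.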
IMPase inh: IMPase inhibition in cells; 120,000 tested, under 10 active; P97697; inhibition (IP1 accumulation), % at 46.1 µM; CHO-M1 cells, IP1 accumulation, HTRF TR-FRET ratio; active = well fitted curve in the direction sought with a large enough effect in the signal ratio, not every such curve was filed as active; inconclusive = small, poorly fitted or top-dose-only effect, or a change in a side signal; inactive = no such curve, though single readings can be large or run the other way; the % refers to the signal ratio;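 also: cells stimulated with carbachol in lithium chloride buffer; plate controls were DMSO basal wells for no effect and reference inhibitor wells for full effect; higher means more IMPase inhibition seen as more IP1 and lower FRET ratio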
Target sequence (P97697 whole entry, looked up): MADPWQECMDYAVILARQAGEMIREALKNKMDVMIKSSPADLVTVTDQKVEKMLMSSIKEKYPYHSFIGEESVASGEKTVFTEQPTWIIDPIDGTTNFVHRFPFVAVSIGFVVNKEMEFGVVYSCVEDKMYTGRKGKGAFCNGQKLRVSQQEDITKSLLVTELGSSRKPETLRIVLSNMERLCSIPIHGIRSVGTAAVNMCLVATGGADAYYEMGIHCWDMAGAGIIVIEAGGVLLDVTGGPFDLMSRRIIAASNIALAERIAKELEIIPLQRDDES
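Cellular IMPase inhibition is scored as a rise in cytosolic IP1, detected by competitive TR-FRET between d2-labelled IP1 and a europium anti-IP1 antibody. M1-expressing CHO cells were stimulated with carbachol for 30 min at 37C, with lithium (50 mM LiCl) present in the buffer.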
* = called active by the depositor; ? = inconclusive; . = no result given; ! = not active in a repeat; [ ] = another dose, or the depositor's remark. Most compounds without a hit are left out; they make up all but 8.9% or so of the library. Unless noted, calls follow the shape of the dose curve; as a rule, active = well fitted curve in the direction sought with a large enough effect; inconclusive = small, poorly fitted or top-dose-only effect, or another doubt; inactive = no such curve, though single readings can be large; an effect the other way counts as inactive or inconclusive. Unless noted, % is scaled to controls: 0 for no effect and ±100 for the full control effect.

SMILES	HPGD block	ALOX12 inhib	ALDH1A1 inh	NPSR antag	IMPase Li inh	IMPase inh
CCN(CC)c1ccc(NC(=S)NC(=O)c2ccco2)cc1	.	.	25µM*	-26%	10%	.
Cn1c(N)c(C(=O)Nc2ccc3ccccc3c2)sc1=S	8.9µM*	-9%	13µM*	-10%[46.1 µM]	5%[38.3 µM]	-3
Cc1ccccc1NC(=O)CN1C(=O)S/C(=C\c2cccn2-c2cccc(C(=O)O)c2)C1=O	28µM*	-10%	?	-21%[46.1 µM]	-4%[38.3 µM]	12
Cc1ccc(S(=O)(=O)N2CCOCC2)cc1C(=O)N1CCOCC1	-5%	4%	-9%	-6%[46.1 µM]	1%[38.3 µM]	-11
COc1cc(C(N)=O)cc(Cl)c1OC	.	.	1%	-20%	-2%	.
Cc1ccc(/C([O-])=C(/C(=S)NCc2ccco2)[n+]2ccccc2)cc1	-11%	-7%	-7%	-9%[46.1 µM]	19%[38.3 µM]	1
CCOc1ccccc1-n1c(SCC(N)=O)nnc1-c1cccnc1	-13%	-2%	5%	-1%[46.1 µM]	25%[38.3 µM]	-5
CCOC(=O)C(=NCCCN(C)C)NNc1ccc(Br)cc1	-5%	-27%	?	2%	-1%	.
Cc1cn2c(nc1=O)OC1C(O)C(COC(=O)c3ccccc3)OC12 (configuration not stated)	-1%	-2%	3.2µM*	5%[46.1 µM]	32%[38.3 µM]	-4
CCOCCCNC(=O)c1ccc(N(C)S(=O)(=O)c2ccc(OC)cc2)cc1	1.6µM*	-5%	-11%	-15%[46.1 µM]	30%[38.3 µM]	1
O=C(CSc1nnc(-c2ccccc2)o1)c1nnc(-c2ccccc2)o1	?	-4%	?	-6%[46.1 µM]	?	-22
NS(=O)(=O)c1ccc(NC(=S)NCc2ccco2)cc1	.	.	6.3µM*	-6%	6%	.
Cc1ccc(NC(=S)NNC(=S)NC2CCCCC2)cc1	.	.	3.2µM*	0%	-7%	.
O=c1[nH][nH]c(-c2ccccc2)c1C=Nc1cccc(Cl)c1	-11%	1%	2%	-18%[46.1 µM]	-1%[38.3 µM]	2
CN(C)c1nc(Oc2ccc(=O)n(-c3ccccc3)n2)nc(N2CCOCC2)n1	-2%	-9%	0%	-19%[7.67 µM]	-17%[38.3 µM]	-2
CN1C(=O)SC(Nc2cccc3ccccc23)C1=O (configuration not stated)	-21%	-1%	28µM*	?	1%	3
O=C(O)c1cc(NN=Nc2cccc([N+](=O)[O-])c2)cc([N+](=O)[O-])c1	.	.	20µM*	21%	.	.
c1sc2[n+](c1C13CC4CC(CC(C4)C1)C3)CCS2	-8%	0%	?	17%	9%	.
CC1(C)Cc2c(sc3c2c(=N)n(Cc2ccco2)c(=O)n3CC(=O)Nc2ccc(Cl)cc2)CO1	-21%	-4%	20µM*	2%[46.1 µM]	43%[38.3 µM]	3
COc1ccc(N=C2C(=O)Nc3ccccc32)cc1	-13%	-1%	?	-1%[46.1 µM]	-14%[38.3 µM]	-1
CC(C)c1[nH]nc2c1C(c1ccc(OC(=O)c3ccco3)cc1)C(C#N)=C(N)O2 (configuration not stated)	-19%	1%	25µM*	-7%[46.1 µM]	5%	-7
Cc1csc(SCC(=O)Nc2nc(-c3ccccc3)cs2)n1	-12%	-4%	0%	-8%[46.1 µM]	25%[38.3 µM]	0
CCCCC(=O)Nc1ccc(NC(=S)NC(=O)c2cccs2)cc1OC	-11%	2%	20µM*	-32%	3%	.
COc1ccc(CCNC(=O)CSc2nnnn2-c2ccccc2)cc1	-5%	-6%	1.6µM*	-1%[46.1 µM]	2%[38.3 µM]	2
CC(C)NC(=O)c1ccc2c(=O)n(Cc3ccco3)c(=S)[nH]c2c1	-17%	-2%	8.9µM*	-4%[46.1 µM]	-3%[38.3 µM]	-3
SMILES	HPGD block	ALOX12 inhib	ALDH1A1 inh	NPSR antag	IMPase Li inh	IMPase inh
CCOc1ccc(C(=O)NC(=S)Nc2ccccc2OC)cc1[N+](=O)[O-]	-9%	0%	8.9µM*	-2%	14%	.
O=C1COc2ccc(C(=O)CSc3nnc(-c4cccs4)n3Cc3ccccc3)cc2N1	-24%	0%	?	-21%[46.1 µM]	14%[38.3 µM]	3
CCCCOc1ccc(CSc2nnc(C)n2N)cc1[N+](=O)[O-]	.	.	1%	13%	-3%	.
C=CCOC(=O)C1=C(C)NC(SCC(=O)N(CC)CC)=C(C#N)C1c1ccco1 (configuration not stated)	18µM*	-1%	?	-14%[46.1 µM]	30%[38.3 µM]	4
CC1CCCN(C(=O)C(Cc2ccccc2)n2cccc2)C1 (configuration not stated)	14µM*	-4%	-2%	-1%[46.1 µM]	13%[38.3 µM]	5
CCOc1cc(/C=C2\CCCC(C(=O)C(F)(F)F)=C2O)ccc1O	-13%	-17%	0.16µM*	-11%	5%	.
O=c1c2ccccc2nc(-c2ccccc2)n1/N=C/c1ccc([N+](=O)[O-])cc1	-11%	1%	6%	6%	8%	-7
CCOC(=O)N1CCC(NC(=O)c2cnn3c2NC(c2ccco2)CC3C(F)(F)F)CC1 (configuration not stated)	-9%	-2%	?	?	-9%[38.3 µM]	6
CC1CCCN(C(=O)Cn2c(-c3nonc3N)nc3ccccc32)C1 (configuration not stated)	-10%	0%	?	-3%[46.1 µM]	10%[38.3 µM]	-22
CCn1c2ccccc2c2cc(/C=N/n3cn[nH]c3=S)ccc21	16µM*	-6%	22µM*	?	1%[38.3 µM]	6
Cc1ccc(C(=O)c2oc3ccccc3c2NC(=O)COc2ccc(Cl)c(C)c2)cc1	.	.	.	.	.	0
Cc1ccc(S(=O)(=O)CCSc2cccc(C(=O)Nc3ccccc3C(=O)O)c2)cc1	16µM*	-1%	?	-13%	1%	.
Cn1c(=O)c2c(nc(CN3CCN(C(=O)c4ccco4)CC3)n2CCc2ccccc2)n(C)c1=O	-10%	-1%	13µM*	-19%[46.1 µM]	-7%[38.3 µM]	9
c1ccc(-c2cc(-c3nn4c(-c5ccco5)nnc4s3)c3ccccc3n2)cc1	?	1%	?	?	29%[38.3 µM]	4
Cc1cccc(C)c1NC(=S)NC1CCCCC1	.	?	-6%	-8%[46.1 µM]	.	-9
COc1ccc(-n2c(C)cc(/C=C3\SC(=S)NC3=O)c2C)cc1	.	.	?	29%	23%	.
COC(=O)c1ccc2c(c1)C(C)(C)C(/C=C/c1ccc(OC)c(OC)c1OC)=[N+]2C	-28%	?	-1%	10µM*	9%[38.3 µM]	9
Cc1cccc(N(CC(=O)NCc2ccc3c(c2)OCO3)C(=O)CCC(=O)Nc2ccccn2)c1C	-15%	2%	28µM*	6%[7.67 µM]	4%[38.3 µM]	14
O=C1NC(c2ccccc2)C(C(=O)c2cccs2)C(O)(C(F)(F)F)N1 (configuration not stated)	-1%	-2%	?	-8%[46.1 µM]	-7%[38.3 µM]	-12
CC(=C1C(=O)c2ccccc2C1=O)N1CCC(C(N)=O)(N2CCCCC2)CC1	-4%	11%	20µM*	-8%[46.1 µM]	6%[38.3 µM]	0
COc1cc(/C=C2/NC(=O)N(Cc3ccccc3F)C2=O)ccc1Oc1ccc([N+](=O)[O-])cn1	-8%	1%	0.22µM*	-3%	6%	.
CN(C)c1nc(C(=O)NN)nc(N(C)C)n1	-6%	5%	13µM*	-7%[46.1 µM]	23%[38.3 µM]	7
Cc1ccc(NC(=O)Nc2ccc([N+](=O)[O-])cc2)nc1	.	.	6%	4%	-5%	.
Cn1nc(C(=O)Nc2ccc(S(=O)(=O)NCc3ccco3)cc2)c2ccccc2c1=O	.	.	.	14%	.	.
COc1cccc(OCCn2cccc2/C=C2/C(=N)N3OC(C)=CC3=NC2=O)c1	.	.	6%	-30%	7%	.
O=C(CN1CCNCC1)Nc1ccccc1Cl	-2%	-3%	-5%	-5%[46.1 µM]	17%[38.3 µM]	0
